# Records with an inconclusive call do not appear. Entries that show only a call come without a potency. Active and inactive are the calls of the source. Calls come from the whole dose curve; as a rule, active = well fitted inhibition curve with a large enough effect; inconclusive = small, poorly fitted or top-dose-only effect; inactive = no such curve, though single readings can be large or run the other way.
# Test: Primary qHTS for small molecule stabilizers of the endoplasmic reticulum resident proteome: Secreted ER Calcium Modulated Protein (SERCaMP) assay (AID 1508630)
# Conditions: SH-SY5Y GLuc-SERCaMP (Gaussia luciferase released on ER calcium loss) secretion, thapsigargin, luminescence; series mostly up to 38.4 µM
# Outline: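 The SH-SY5Y reporter protocol was run at 3 concentrations up to 38.3 uM (primary) or 11 concentrations (follow-up): 16 h compound, 100 nM thapsigargin for 4 h, then extracellular luciferase luminescence.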
# Potency is the fitted concentration of half-maximal effect.
row,SMILES,Potency
1,CCc1cc(Nc2nccc(-c3c(-c4ccc(OC)c(C(=O)Nc5c(F)cccc5F)c4)nc4ccccn34)n2)c(OC)cc1N1CCC(N2CCN(S(C)(=O)=O)CC2)CC1,6 nM (active)
2,CC1(C)CNc2cc(NC(=O)c3cccnc3NCc3ccncc3)ccc21,inactive
3,Cc1c(C)c2c(c(C)c1O)CCC(C)(COc1ccc(CC3SC(=O)NC3=O)cc1)O2 (stereo unspecified),inactive
4,CNC(=O)c1ccc(N2C(=S)N(c3ccc(C#N)c(C(F)(F)F)c3)C(=O)C2(C)C)cc1F,inactive
5,C[C@@H]1CN(Cc2ccc(F)cc2)[C@@H](C)CN1C(=O)c1cc2c(C(=O)C(=O)N(C)C)cn(C)c2cc1Cl,inactive
6,O=C(NOC[C@H](O)CO)c1ccc(F)c(F)c1Nc1ccc(I)cc1F,inactive
7,Nc1cccc(S(=O)(=O)N2CCCN(S(=O)(=O)c3ccc4c(c3)OCCO4)CC2)c1,inactive
8,O=C(O)[C@@H](c1ccc(OCc2ccc3ccccc3n2)cc1)C1CCCC1,inactive
9,NC(=O)C1CCCc2c1[nH]c1ccc(Cl)cc21 (stereo unspecified),inactive
10,CCn1c(-c2nonc2N)nc2cnc(Oc3cccc(NC(=O)c4ccc(OCCN5CCOCC5)cc4)c3)cc21,inactive
11,Cc1cc(-c2ccc(CC(=O)Nc3ccc(-c4cccnc4)cc3)cc2)ccn1,inactive
12,Nc1nccc(-c2ccc3noc(-c4ccc(Cl)cc4)c3c2)n1,inactive
13,CCOc1cc(C=C2C(=O)N(c3ccccc3)N=C2C)cc(Cl)c1OCC(=O)OC,inactive
14,Cc1csc(NC(=O)c2sc3nc4c(c(C(F)(F)F)c3c2N)CCC4)n1,inactive
15,NC(=O)c1ccc(-c2nc(-c3ccc4c(c3)OCCO4)c(-c3ccccn3)[nH]2)cc1,inactive
16,Cc1cc([C@@H](C)Nc2ccccc2C(=O)O)c2nc(N3CCOCC3)cc(=O)n2c1,inactive
17,COc1cc(F)c(F)c(Nc2ccc(I)cc2F)c1NS(=O)(=O)C1(C[C@H](O)CO)CC1,inactive
18,C[C@]1(c2nc3c(C(N)=O)cccc3[nH]2)CCCN1,inactive

row,SMILES,Potency
1,CCCS(=O)(=O)Nc1ccc(F)c(C(=O)c2c[nH]c3ncc(-c4ccc(Cl)cc4)cc23)c1F,inactive
2,COc1ccc(-c2ccc3c(N4CCOC[C@H]4C)nc(N4CCOC[C@H]4C)nc3n2)cc1CO,inactive
3,CC(C=CC1=C(C)CCCC1(C)C)=CC=CC(C)=CC(=O)O,inactive
4,Cc1ccnc(NS(=O)(=O)c2ccc(NC(=O)Nc3ccc(S(=O)(=O)Nc4nccc(C)n4)cc3)cc2)n1,inactive
5,CC(C)(C)OC(=O)CN(Cc1ccc(Cl)cc1)Cc1ccc([N+](=O)[O-])s1,inactive
6,Cc1ccccc1C(C(=O)NC1CCCC1)N(C(=O)Cn1cnc2ccccc21)c1cccc(F)c1 (stereo unspecified),inactive
7,Cc1cc2c(F)c(Oc3ncnn4cc(OC[C@@H](C)O)c(C)c34)ccc2[nH]1,inactive
8,Nc1nc2[nH]cc(CCc3ccc(C(=O)N[C@@H](CCC(=O)O)C(=O)O)cc3)c2c(=O)[nH]1,inactive
9,NC(=O)c1ccc(I)c([N+](=O)[O-])c1,inactive
10,COCC(=O)NCC=Cc1ccc2ncnc(Nc3ccc(Oc4ccc(C)nc4)c(C)c3)c2c1,inactive
11,COc1c(Cl)cc2c([nH]c3cnccc32)c1NC(=O)c1cccnc1C,inactive
12,CCn1c(-c2nonc2N)nc2c(C#CC(C)(C)O)ncc(OC[C@H]3CCCNC3)c21,inactive
13,CN[C@@H](C)C(=O)N[C@H]1CCCC[C@H]2CC[C@@H](C(=O)N[C@@H](c3ccccc3)c3cn(CCCCc4ccc(CCCCn5cc([C@@H](NC(=O)[C@@H]6CC[C@@H]7CCCC[C@H](NC(=O)[C@H](C)NC)C(=O)N76)c6ccccc6)nn5)cc4)nn3)N2C1=O,inactive
14,CCCS(=O)(=O)Nc1ccc(F)c(C(=O)c2c[nH]c3ncc(Cl)cc23)c1F,inactive
15,COc1ccc(CC2=NN3C([C@@H](CCc4ccccc4)[C@@H](C)O)=NC(C)C3C(=O)N2)cc1OC (stereo partly specified),inactive
16,O=C(Nc1ccc(F)c(C(F)(F)F)c1)Nc1nnc(-c2ccncc2)s1,inactive
17,CCOc1cc(N2CCC(O)CC2)ccc1Nc1ncc2c(n1)N(C)c1ccccc1C(=O)N2C,inactive
18,Cc1cc(SCc2sc(-c3ccc(C(F)(F)F)cc3)nc2C)ccc1OCC(=O)O,inactive

# From PubChem BioAssay (NCATS)
